# Source: PubChem (National Center for Advancing Translational Sciences (NCATS))
# This is one part of a sample in which hits are shown more often than they occur.
# Pf Dd2 inh = Plasmodium falciparum Dd2 growth inhibition; P. falciparum Dd2 growth, SYBR Green, 72 h; Potency, µM (series often up to 28.9 µM), for inactives: at the top dose activity, negative = inhibition, hits mostly inhibitors; 4.3% of 120,000 active; AID 1347417; active means well fitted inhibition curve with a large enough effect;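 further: plate controls were DMSO vehicle for no effect and reference drug for full effect; nearly all actives have a fitted effect of over 65% in size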
#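 Readout: SYBR Green fluorescence, 485 nm excitation, 535 nm emission, after ~16 h lysis at 37C. Before that, Dd2-infected red cells (2.5% hematocrit) grew 72 h with compound, 29 uM top final concentration.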
# An asterisk follows results filed as active; i = inactive; [ ] = another dose, or the depositor's remark. Potency means the concentration at half of the fitted maximal effect.
SMILES,Pf Dd2 inh
COC(=O)c1ccc(OCC2c3cc(OC)c(OC)cc3CCN2C(=O)COc2ccc(Cl)cc2)cc1 (centres undefined),10µM*
Cc1ccc(C2=Nc3ccccc3N(CC(=O)Nc3cccc(F)c3)C(=O)C2)cc1C,8.9µM*
CCOC(=O)Cn1c(=O)n(-c2ccccc2OC)c2nc(-c3ccccc3C)nc(C(N)=O)c21,10µM*
COc1ccc(C(=O)NCCc2ncc(C)n2Cc2ccc(F)cc2)cn1,-11%
O=C(Nc1cccc2ccccc12)O[C@@H]1CO[C@H]2[C@@H]1OC[C@@H]2NC(=O)C1CCC1,17%[44.1 µM]
O=C(O)C1(Cc2ccccc2F)CCCN(c2ncnc3sccc23)C1 (centres undefined),-3%
COc1ccc(C(=O)NC(c2ccc(Cl)cc2)c2cc(Cl)c3cccnc3c2O)cc1 (centres undefined),2.8µM*
COc1ccc(-c2cc(N3CCN(C(=O)c4ccc(C)nc4)CC3)n[nH]2)cc1,i
CCOc1ccc2c(n1)CCN(C(=O)c1ccn(CC)n1)C2,-22%
COc1ccc(-c2nc3c(c(=O)[nH]2)CCN(C(=O)NCC2CCCO2)C3)cc1 (centres undefined),i
CN1C(=O)CC[C@]2(C(=O)NC3CC3)CCCC[C@@H]12,i
Cc1ccc(CN2CCN(C(=O)c3ccc4c(c3)C(O)CCCCCN4C)CC2)cc1 (centres undefined),13µM*
COc1ccc(CNC(=O)N[C@H](Cc2ccccc2)C(=O)N2CCOCCNC(=O)CC2)cc1,-20%
COc1ccc(CNC(=O)NCC2Cn3cccc3C(=O)N2C)cc1 (centres undefined),0%
COc1ccc(NC(=O)[C@@H]2C[C@@H](c3ccc(F)cc3)N([S+](=O)([O-])c3ccccc3)C2)cc1,8.9µM*
COc1cccc(S(=O)(=O)N2CC3(C2)C(=O)Nc2ccccc23)c1,0%
O=C(Nc1cccc(C(F)(F)F)c1)c1cnn(-c2cccc(F)c2)c1C1CCNCC1,11µM*
CCC(=O)N(C1CCOCC1)C1CCN(Cc2ccc(C)o2)CC1,18%
CC(=O)Nc1cccc(OCc2nnc(C(=O)N3CCC[C@@H]3c3ccc(Br)cc3)n2Cc2ccccc2)c1,-22%
COCCn1ccc2c(C3=CCOCC3)nc(-c3cccc4cn[nH]c34)cc21,-11%[44.1 µM]
CC(C)(C)C(=O)N1CC[C@H]2CC(=O)N(Cc3cccnc3)CC[C@H]2C1,6%[44.1 µM]
O=C(NCCCc1ccccc1F)[C@@]12CNC[C@@H]1CN(Cc1ccccc1)C2,7.9µM*
C[S+](=O)([O-])N1CCC2(CC1)C(=NC1CCCC1)NC(=O)N2c1cc(F)cc(F)c1,24%
CC(C)[S+](=O)([O-])N1CCN(c2cc(Cl)ncn2)C(=O)C1,11%
CC(C)c1ccc(CN2CCC3(CC2)OC(=O)N(Cc2ncccn2)C3(C)c2ccccc2)cc1 (centres undefined),-17%
SMILES,Pf Dd2 inh
Cc1ccc(Nc2nc3c(S(=O)(=O)c4ccccc4)nnn3c3ccsc23)c(C)c1,18%
CS(=O)(=O)N1CCc2ccc(C(=O)NCc3ccc(N4CCCCC4)cc3)cc21,-32%
CN(C)c1ncnc2sc3c(c12)CCN(Cc1ccncc1)C3,i
COc1ccc2c(c1)C=C(CN1CCC(CO)(Cc3ccccc3Cl)CC1)CO2,8.9µM*
COc1ccccc1NC(=O)c1sc2nc(N3CCOCC3)c3c(c2c1N)CC(C)(C)OC3,-3%
Cc1cc(C)cc(NC(=O)N2c3ccccc3CC2c2noc(C3CCOCC3)n2)c1 (centres undefined),-18%
O=C(Cc1ccc(F)cc1)N1CCC(c2nn(-c3ccc(Cl)cc3)c(=O)[nH]2)CC1,i
c1ccc(-c2cnc3n2C[C@H](CNCc2nccs2)OC3)cc1,i
COCCOc1ccc2c(n1)CCN(C(=O)c1cccs1)C2,-16%
CCOc1ccccc1NC(=O)Cn1c(N2CCCCC2)nc(C)c(C)c1=O,-18%
CC(C)N1C(=O)C2(CCCC2)C1C(=O)NCCCN1CCCC1 (centres undefined),-6%
Cc1noc([C@@H]2CN(Cc3ccc(F)cc3F)C[C@H]2CO)n1,22%
Cc1ccc(C)c(Cn2ccn3nc(-c4ccccc4)c(CO)c3c2=O)c1,i
O=C(c1ccccc1F)N1CCCC(c2noc(COc3ccccc3)n2)C1 (centres undefined),-6%
COc1ccc(S(=O)(=O)N2CCn3nnc(CCC(=O)NC4CC4)c3C2)cc1,5%
O=C(COc1ccccc1)NC[C@H]1O[C@H](Cc2cc(-c3ccccc3)on2)CC[C@@H]1O,i
CCCCNc1oc(-c2ccc(COc3ccccc3C)o2)nc1C#N,11µM*
COc1cccc([C@@H]2CCN(Cc3ccc(NC(C)=O)cc3)C[C@H]2O)c1,-7%
Cc1cc(C)c2c(=O)c3c(oc2c1)C(=O)N(Cc1ccco1)C3c1ccccc1F (centres undefined),37%
Cc1ccc(C2Cn3nnc(-c4noc(-c5ccncc5)n4)c3CO2)cc1 (centres undefined),27%
Cc1cnc(CC2CCCN(C(=O)c3cccnc3)C2)n1Cc1ccc(F)cc1 (centres undefined),i
